esBAF inh: inhibitors of esBAF chromatin remodeling in mouse ES cells | Bmi1-luciferase knock-in reporter, 24 h; 100% = twice the neutral-well signal | reporter increase, % at 12.5 µM | actives 2% (n = 350,000) | AID 602393; in the data active means activation above about 40%; inconclusive means no clear call, values can overlap the other calls;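 further: a rise in the Bmi1 reporter signal indicates esBAF inhibition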
APOBEC3G inh: APOBEC3G (human) deaminase inhibition; recombinant A3G, ssDNA deamination FAM/TAMRA fluorescence; inhibition, % at 20 µM; actives 0.28% (n = 330,000);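 active means inhibition of at least 40% at 20 µM, with no more than 30% in the related APOBEC3A deaminase screen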
Target sequence (Q9HC16 whole entry, looked up): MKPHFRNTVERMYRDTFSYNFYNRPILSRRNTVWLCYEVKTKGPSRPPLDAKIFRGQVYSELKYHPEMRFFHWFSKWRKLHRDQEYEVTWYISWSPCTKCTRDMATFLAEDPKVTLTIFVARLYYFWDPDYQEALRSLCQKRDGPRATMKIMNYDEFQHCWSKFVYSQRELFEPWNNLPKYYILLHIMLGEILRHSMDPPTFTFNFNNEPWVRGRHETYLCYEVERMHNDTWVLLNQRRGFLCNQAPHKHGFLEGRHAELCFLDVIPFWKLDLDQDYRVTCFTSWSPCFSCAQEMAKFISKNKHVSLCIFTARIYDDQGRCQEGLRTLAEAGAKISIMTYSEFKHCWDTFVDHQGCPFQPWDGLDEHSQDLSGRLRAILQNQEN
A3A deaminase: human APOBEC3A DNA deaminase inhibition; recombinant A3A, FAM/TAMRA ssDNA deamination fluorescence; inhibition, % at 20 µM; actives 0.41% (n = 330,000); AID 493011;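 active means at least 40% inhibition at 20 µM here, with at most 30% in a related deaminase screen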
Target sequence (P31941 whole entry, looked up): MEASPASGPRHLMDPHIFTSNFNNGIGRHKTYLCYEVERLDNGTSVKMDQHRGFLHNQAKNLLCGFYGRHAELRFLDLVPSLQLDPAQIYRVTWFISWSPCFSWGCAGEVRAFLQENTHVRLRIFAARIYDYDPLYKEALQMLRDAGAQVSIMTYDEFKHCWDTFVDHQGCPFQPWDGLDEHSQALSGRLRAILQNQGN
MITF act: activators of MITF-driven TRPM1 promoter activity in SK-MEL-5 cells. SK-MEL-5 TRPM1-promoter luciferase, 24 h; % of positive control, neutral wells = 0. activation, % at 12.5 µM. actives 0.75% (n = 300,000);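 active means mean activation of at least 80% with every replicate also reaching 80%; inconclusive means mean reaches 80% but some replicate falls short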
PHOSPHO1 inh: inhibitors of human PHOSPHO1 phosphatase. recombinant PHOSPHO1, absorbance phosphatase assay. actives 1.1% (n = 290,000). inhibition, % at 13.3 µM. AID 1565. Q8TCT1; in the data active means inhibition above about 60%
Wnt act: activators of Wnt/beta-catenin signaling; Wnt/beta-catenin reporter cell assay, activator, plate reader; activation, % at 9.35 µM; actives 1.2% (n = 300,000); AID 743398; in the data active means activation above about 30%, passing the limit was not always enough; inconclusive means no clear call, values can overlap the other calls
Of the large screens only hits and unclear results are named; the others gave an inactive call. Sampled rows, rich in hits. Any-hit rate of the full collection: about 3.6%.

COCC#Cc1ccc2c(c1)O[C@H](CN(C)Cc1cccnc1)[C@@H](C)CN([C@H](C)CO)S2(=O)=O	none (no result: APOBEC3G inh, A3A deaminase, MITF act, PHOSPHO1 inh, Wnt act)
CC1=C(C(=O)NC2CCCc3c2cnn3-c2cccc(C)c2C)OCCO1 (stereo unspecified)	none
COc1cccc(-c2cc(C(=O)NC3CCCC3)no2)c1	none (no result: esBAF inh, Wnt act)
COCCCNC(=O)CSc1ccsc1[N+](=O)[O-]	none (no result: esBAF inh)
Cc1cccc2sc(NC(=O)c3ccc(OCC4CCCO4)cc3)nc12 (stereo unspecified)	esBAF inh 59
C(=N\Nc1nc2ccccc2[nH]1)/c1ccccc1	esBAF inh 55
CC1(c2ccccn2)Nc2ccccc2-c2nc3ccccc3n21 (stereo unspecified)	none
COC(=O)c1ccc2c(c1)C(=O)/C(=C/c1ccc(O)cc1)O2	esBAF inh inconclusive (no result: APOBEC3G inh, A3A deaminase)
CNc1ncc(C(=O)c2ccc(Cl)c(Cl)c2)s1	esBAF inh 77 (no result: MITF act, Wnt act)
Cc1nnc(NC(=O)c2ccc(N3CCCC3=O)cc2)s1	esBAF inh inconclusive, MITF act 85 (no result: PHOSPHO1 inh)
Cc1cc(F)ccc1-c1cc(C(=O)NC2CCCCC2)[nH]n1	esBAF inh 62 (no result: APOBEC3G inh, A3A deaminase, MITF act, PHOSPHO1 inh)
C[C@H](CO)N1C[C@H](C)[C@@H](CN(C)C(=O)NC2CCCCC2)Oc2ccc(NS(=O)(=O)c3ccccc3)cc2CC1=O	none (no result: APOBEC3G inh, A3A deaminase, MITF act, PHOSPHO1 inh, Wnt act)
COc1ccc(S(=O)(=O)N2C[C@@H](O)COC[C@H]3O[C@@H](CC(=O)N[C@H]4CCN(Cc5ccccc5)C4)CC[C@@H]32)cc1	none (no result: APOBEC3G inh, A3A deaminase, MITF act, PHOSPHO1 inh, Wnt act)
COc1ccc(NC(=O)c2ccc(CNc3c(N4CCCC4)c(=O)c3=O)cc2)cc1Cl	PHOSPHO1 inh 66
Cc1ccc(-c2nnc(-c3cccc4ccccc34)o2)cc1	esBAF inh 54.4 (no result: APOBEC3G inh, A3A deaminase, PHOSPHO1 inh)
COc1ccc(Nc2ncnc3c2cnn3-c2cccc(C)c2)cc1OC	none (no result: MITF act)
Cc1[nH]c2ccccc2c1/C=N/Nc1nc2ccccc2[nH]1	Wnt act 98 (no result: esBAF inh, MITF act)
CCC(=O)N(C)C[C@@H]1[C@H](c2ccc(-c3cccnc3)cc2)[C@H](CO)N1C(C)=O	none (no result: APOBEC3G inh, A3A deaminase, MITF act, PHOSPHO1 inh, Wnt act)
COCC1CCN(C(=O)c2cc(COc3cccc4cnccc34)on2)CC1	none
COc1cccc(C(=O)Nc2cccc3cccnc23)c1OC	esBAF inh 43.0 (no result: Wnt act)
O=C(C[C@H]1CC[C@@H]2[C@H](COC[C@H](O)CN2Cc2ccc(F)cc2)O1)NCc1ccccc1Cl	none (no result: APOBEC3G inh, A3A deaminase, MITF act, PHOSPHO1 inh, Wnt act)
Cc1nn(-c2ccccc2)c(C)c1C(=O)OCC(=O)NC12CC3CC(CC(C3)C1)C2	esBAF inh 50
O=C(c1ccc(-c2ccc(Cl)cc2Cl)o1)N1CCOCC1	esBAF inh 56, MITF act 147, Wnt act 54
CN(c1nc(-c2ccccc2)cs1)C1CCS(=O)(=O)C1 (stereo unspecified)	esBAF inh 75
Cc1cccc(C#Cc2ccccc2)n1	Wnt act 67 (no result: PHOSPHO1 inh)
CC1(CC(=O)Nc2ccccc2)NC(=S)N(c2ccccc2)N1 (stereo unspecified)	esBAF inh 29.2
CC(=O)N=c1c(C#N)cc2c(=O)n3ccccc3nc2n1CCCOC(C)C	none (no result: esBAF inh, MITF act)
C[C@@H]1CCCCO[C@H](CN(C)Cc2ccc3c(c2)OCO3)[C@@H](C)CN([C@@H](C)CO)C(=O)c2cc(NS(=O)(=O)c3ccc(Cl)cc3)ccc2O1	none (no result: APOBEC3G inh, A3A deaminase, MITF act, PHOSPHO1 inh, Wnt act)
O=C(C[C@@H]1C[C@H]2c3cc(NS(=O)(=O)c4ccc(F)cc4)ccc3O[C@H]2[C@H](CO)O1)N1CCOCC1	none (no result: APOBEC3G inh, A3A deaminase, MITF act, PHOSPHO1 inh, Wnt act)
COc1ccccc1C1=NN(C(=S)Nc2ccccc2)C(c2ccco2)C1 (stereo unspecified)	esBAF inh 56 (no result: Wnt act)
CC(=O)c1c(C)nn(-c2ccccc2)c1C	none (no result: esBAF inh, MITF act)
C=CCOC(=O)/C(=C\c1cccc2ccccc12)NC(=O)c1ccccc1	esBAF inh 56 (no result: Wnt act)
O=C(c1cc(-c2ccc(O)cc2)on1)N1CCCCCC1	MITF act 84, Wnt act 40
C[C@H]1CN([C@@H](C)CO)C(=O)Cc2cc(NC(=O)Nc3ccc(F)cc3)ccc2O[C@H]1CN(C)S(=O)(=O)c1cccs1	none (no result: APOBEC3G inh, A3A deaminase, MITF act, PHOSPHO1 inh, Wnt act)
CCC(=O)Nc1ccc2c(c1)C(=O)N(C)[C@@H]1CC[C@H](CC(=O)N3CCc4ccccc4C3)O[C@H]1CO2	none (no result: APOBEC3G inh, A3A deaminase, MITF act, PHOSPHO1 inh, Wnt act)
Clc1cccc(Nc2nc(-c3cccnc3)cs2)c1	esBAF inh 78
CC(=O)c1ccc(Nc2ncnc3c2oc2ccccc23)cc1	esBAF inh 65 (no result: Wnt act)
O=C(Nc1ccccc1)OC1CCS(=O)(=O)C1 (stereo unspecified)	none (no result: esBAF inh)
CC=Cc1ccc2n(c1=O)C[C@@H]1[C@@H](CO)[C@H](C(=O)N3CCc4ccccc4C3)[C@H]2N1CCC (mixture of isomers)	none (no result: APOBEC3G inh, A3A deaminase, MITF act, PHOSPHO1 inh, Wnt act)
C(=C\c1ccccc1)/C=N/Nc1nc2ccccc2[nH]1	Wnt act 90 (no result: esBAF inh)
COc1cc(/C=C/C(=O)C2C(=O)C=C(C)OC2=O)cc(OC)c1O (stereo unspecified)	none (no result: esBAF inh, Wnt act)
C/C=C/c1cnc2c(c1)C(=O)N([C@H](C)CO)C[C@@H](C)[C@@H](CN(C)S(=O)(=O)c1ccc(C)cc1)O2	none (no result: APOBEC3G inh, A3A deaminase, MITF act, PHOSPHO1 inh, Wnt act)
CN(C)c1cccc(N=C2C=C(N3CCOCC3)CC(C)(C)C2)c1	none (no result: Wnt act)
Cn1c(-c2sccc2OCc2ccc(Cl)cc2Cl)n[nH]c1=S	none (no result: esBAF inh)
CCCNC(=O)Nc1ccc2c(c1)OC[C@H](C)N(CCC)C[C@@H](C)[C@H](OC)CN(C)C2=O	none (no result: APOBEC3G inh, A3A deaminase, MITF act, PHOSPHO1 inh, Wnt act)
COc1ccc(S(=O)(=O)Nc2ccc3c(c2)C(=O)N([C@@H](C)CO)C[C@H](C)[C@H](CN(C)S(=O)(=O)c2ccc(OC)cc2)O3)cc1	none (no result: APOBEC3G inh, A3A deaminase, MITF act, PHOSPHO1 inh, Wnt act)
CCOC(=O)c1c(C)nc(C)c(C(=O)OCC)c1-c1cccc(N)c1	PHOSPHO1 inh 60.0
Cc1c(/C=N/Nc2ccc(C(=O)O)cc2)c2ccccc2n1C	esBAF inh 67, MITF act 90
Cc1ccc(-c2nc(C#N)c(NCCc3ccccn3)o2)cc1	esBAF inh 52.2 (no result: Wnt act)
CCCN(CCC)c1ncnc2c1cnn2-c1ccc(OC)cc1	MITF act 128.3 (no result: Wnt act)
C=CCn1c(-c2c[nH]c3ccccc23)n[nH]c1=S	PHOSPHO1 inh 101.1 (no result: MITF act)
COc1ccccc1C1CCN(C(=O)c2ccccc2)CC1	none
Cc1cccc(C)c1OCc1cc(C(=O)N2CCN(c3ccccn3)CC2)no1	none
CC(=O)Nc1ccc(Sc2ncccc2C(=O)Nc2ccc(F)cc2)cn1	PHOSPHO1 inh 62
COC(=O)c1ccc(OC(=O)/C=C/c2ccco2)cc1	none
N#Cc1ccc(C(=O)NC2=NCCS2)cc1	esBAF inh 48.0
Cc1nn(-c2ccccc2)c(C)c1C(=O)OCC(=O)NC(=O)NC1CCCC1	none (no result: Wnt act)
CCn1c2ccccc2c2nc3cc(OC)c(OC)cc3nc21	esBAF inh 49 (no result: MITF act)
Cc1cc2nc(N3CCN(C(=O)c4ccco4)CC3)sc2cc1C	esBAF inh 69, MITF act 116, Wnt act inconclusive (no result: PHOSPHO1 inh)
CCNC(=O)[C@H]1[C@H](CO)[C@H]2Cn3c(ccc(-c4ccc(F)cc4)c3=O)[C@@H]1N2C(=O)c1ccccn1	none (no result: APOBEC3G inh, A3A deaminase, MITF act, PHOSPHO1 inh, Wnt act)
O=C1Nc2ccccc2S/C1=C/NCc1ccccc1Cl	none (no result: esBAF inh, Wnt act)
